Among the data in PubChem BioAssay (NCI) are growth values, retold here.

Among the test systems are EKVX NSCLC; SN12C renal; UO-31 renal; TK-10 renal; ACHN renal; CAKI-1 renal; A498 renal; CCRF-CEM leukemia; MOLT-4 leukemia; SR leukemia; RPMI-8226 leukemia; OVCAR-8 ovarian; OVCAR-5 ovarian; OVCAR-4 ovarian; SK-OV-3 ovarian; IGROV1 ovarian; OVCAR-3 ovarian; NCI/ADR-RES ovarian.
What all share (assay): NCI-60 one-dose screen, 48 h (100 = growth as untreated, 0 = no growth, -100 = all killed)
What all share (conditions): 10 µM unless noted

The panel holds about 83,000 compounds, 20% with a hit somewhere; the sample as a whole holds those more often.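 For each line, cells grew in 96-well plates with the test compound present at a single concentration for 48 hours.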 Values without a mark were called inactive. Activity calls are given as the source filed them. How the source made its calls: active means growth percent below 10; inactive means the rest.

In the case of `O=C(c1c(F)ccc(NS(=O)(=O)N2CC[C@@H](F)C2)c1F)c1c[nH]c2ncc(-c3cnc(C4CC4)nc3)cc12`, the growth is 58.5% in the experiment with EKVX NSCLC; 48% in the experiment on SN12C renal; 25.9% in the experiment with UO-31 renal; 41.7% in the experiment on TK-10 renal; 34.5% in the experiment with ACHN renal; 16.7% in the experiment with CAKI-1 renal. Moreover, the growth in the experiment on A498 renal is 62.7%; in the experiment on CCRF-CEM leukemia, 47.6%; in the experiment on MOLT-4 leukemia, 16.3%; in the experiment on SR leukemia, 21.6%; with RPMI-8226 leukemia, 36.3%; in the experiment on OVCAR-8 ovarian it was 31.7%. Moreover, the growth in the experiment with OVCAR-5 ovarian was 58.3%; with OVCAR-4 ovarian, 64.2%; in the experiment on SK-OV-3 ovarian, 3.3% (active); in the experiment on IGROV1 ovarian it was 17%; in the experiment on OVCAR-3 ovarian it was 69.4%; in the experiment on NCI/ADR-RES ovarian, 102%.
Take `CCOc1cc2ncc(C#N)c(Nc3ccc(F)c(Cl)c3)c2cc1NC(=O)/C=C/CN(C)C`: the growth was -22% (active) with EKVX NSCLC; -51.7% (active) in the experiment on SN12C renal; -92.2% (active) in the experiment on UO-31 renal; -75.9% (active) in the experiment on TK-10 renal; -94.3% (active) in the experiment with ACHN renal; -59.6% (active) in the experiment on CAKI-1 renal. The growth was -3.54% (active) in the experiment on A498 renal; 0.208% (active) in the experiment on CCRF-CEM leukemia; -26% (active) with MOLT-4 leukemia; -14% (active) with SR leukemia; -34.6% (active) in the experiment with RPMI-8226 leukemia; -7.83% (active) in the experiment with OVCAR-8 ovarian. Besides, the growth with OVCAR-5 ovarian was -3.14% (active); in the experiment on OVCAR-4 ovarian, -61.9% (active); in the experiment with SK-OV-3 ovarian, -5.87% (active); in the experiment on IGROV1 ovarian it was -32.1% (active); in the experiment with OVCAR-3 ovarian it was -82.7% (active); in the experiment with NCI/ADR-RES ovarian, 6.54% (active).
Turning to `CNS(=O)(=O)Nc1nccc(Cc2c(C)c3ccc(Oc4ncccn4)cc3oc2=O)c1F`, the growth was 55% in the experiment on EKVX NSCLC; 73.1% in the experiment on SN12C renal; 53.8% in the experiment with UO-31 renal; 34.1% in the experiment on TK-10 renal; 56.8% with ACHN renal; 44.7% in the experiment with CAKI-1 renal. Further, the growth was -17.2% (active) in the experiment with A498 renal; 84.4% in the experiment on CCRF-CEM leukemia; 76.2% in the experiment on MOLT-4 leukemia; 58.3% with SR leukemia; 55.3% in the experiment with RPMI-8226 leukemia; 63.2% with OVCAR-8 ovarian. The growth is 20.4% in the experiment with OVCAR-5 ovarian; 55% with OVCAR-4 ovarian; 53.3% in the experiment with SK-OV-3 ovarian; 28.7% in the experiment with IGROV1 ovarian; 76.2% in the experiment on OVCAR-3 ovarian; 70.6% in the experiment on NCI/ADR-RES ovarian.
Regarding `COCCOc1cnc2ccn([C@H](C)c3nnc4c(F)cc(-c5cnn(C)c5)cn34)c(=O)c2c1`, the growth was 96% in the experiment on EKVX NSCLC; 86.3% with SN12C renal; 60% in the experiment with UO-31 renal; 105% in the experiment on TK-10 renal; 80.3% with ACHN renal; 65.2% with CAKI-1 renal. The growth in the experiment with A498 renal was 35.9%; with CCRF-CEM leukemia, 70.6%; in the experiment with MOLT-4 leukemia, 78.7%; in the experiment with SR leukemia, 84%; with RPMI-8226 leukemia, 78.8%; in the experiment with OVCAR-8 ovarian, 86.9%. For the same compound, the growth in the experiment on OVCAR-5 ovarian is 31.5%; with OVCAR-4 ovarian, 88.4%; in the experiment on SK-OV-3 ovarian, 82.4%; in the experiment with IGROV1 ovarian, 66.3%; in the experiment on OVCAR-3 ovarian it was 102%; in the experiment with NCI/ADR-RES ovarian it was 91.3%.
`O=C1C=CC2(NN=C(c3ccccc3)N2c2ccc(Cl)cc2)c2cccc(O)c21` (configuration not stated): the growth with EKVX NSCLC was 75.1%; with SN12C renal, 26.4%; in the experiment with UO-31 renal, 28.2%; with TK-10 renal, 100%; in the experiment on ACHN renal it was 61.1%; with CAKI-1 renal it was 84%. The growth in the experiment on A498 renal is 91.3%; in the experiment on CCRF-CEM leukemia, 83.1%; with MOLT-4 leukemia it was 61.8%; in the experiment with SR leukemia it was 36.8%; in the experiment with RPMI-8226 leukemia it was 64%; with OVCAR-8 ovarian, 43.4%. The growth with OVCAR-5 ovarian is 47.6%; in the experiment with OVCAR-4 ovarian, 43.3%; in the experiment on SK-OV-3 ovarian, 102%; in the experiment on IGROV1 ovarian, 66.7%; in the experiment on OVCAR-3 ovarian, 13.5%; in the experiment with NCI/ADR-RES ovarian, 45.1%.
As for `CCn1c(-c2nonc2N)nc2c(C#CC(C)(C)O)ncc(OC[C@H]3CCCNC3)c21`, the growth with EKVX NSCLC is 91.9%; with SN12C renal it was 55.7%; with UO-31 renal it was 50.7%; in the experiment on TK-10 renal, 46.2%; in the experiment on ACHN renal it was 78.4%; in the experiment with CAKI-1 renal, 54.5%. Besides, the growth in the experiment with A498 renal is 42.3%; with CCRF-CEM leukemia, 28.7%; with MOLT-4 leukemia, 18.5%; with SR leukemia, 29.3%; in the experiment on RPMI-8226 leukemia it was 91.7%; with OVCAR-8 ovarian it was 70.6%. Besides, the growth was 108% in the experiment with OVCAR-5 ovarian; 68.5% in the experiment on OVCAR-4 ovarian; 15% with SK-OV-3 ovarian; 23.9% in the experiment on IGROV1 ovarian; 41.3% in the experiment on OVCAR-3 ovarian; 95.6% in the experiment on NCI/ADR-RES ovarian.
In the case of `C=CC(=O)N1CCC[C@@H](n2nc(-c3ccc(Oc4ccccc4)cc3)c3c(N)ncnc32)C1`, the growth in the experiment with EKVX NSCLC is 52.8%; in the experiment with SN12C renal, 27.2%; with UO-31 renal, 6.16% (active); with TK-10 renal, -8.56% (active); with ACHN renal it was 23.5%; in the experiment on CAKI-1 renal, 32.9%. Besides, the growth in the experiment with A498 renal was -17.1% (active); in the experiment on CCRF-CEM leukemia, 54.8%; in the experiment on MOLT-4 leukemia it was 25.3%; in the experiment on SR leukemia, 50.3%; with RPMI-8226 leukemia, 42.1%; with OVCAR-8 ovarian, 40.1%. The growth was 81.7% in the experiment with OVCAR-5 ovarian; 60.6% in the experiment on OVCAR-4 ovarian; -2.8% (active) in the experiment on SK-OV-3 ovarian; 7.56% (active) with IGROV1 ovarian; 66.3% with OVCAR-3 ovarian; 46.4% in the experiment on NCI/ADR-RES ovarian.
For the compound `C[C@H]1Oc2cc(cnc2N)-c2c(nn(C)c2C#N)CN(C)C(=O)c2ccc(F)cc21`, the growth in the experiment on EKVX NSCLC was 82.5%; with SN12C renal, 94.6%; with UO-31 renal, 84.3%; with TK-10 renal it was 74%; in the experiment on ACHN renal it was 86%; in the experiment with CAKI-1 renal, 73%. Also, the growth was 109% with A498 renal; 93.8% with CCRF-CEM leukemia; 70.5% in the experiment with MOLT-4 leukemia; 6.17% (active) in the experiment on SR leukemia; 92.6% in the experiment on RPMI-8226 leukemia; 83.2% in the experiment with OVCAR-8 ovarian. Further, the growth with OVCAR-5 ovarian was 58.3%; in the experiment with OVCAR-4 ovarian, 81.1%; with SK-OV-3 ovarian, 55.1%; in the experiment with IGROV1 ovarian, 80.2%; with OVCAR-3 ovarian it was 108%; in the experiment with NCI/ADR-RES ovarian, 80.4%.
Turning to `O=C1NC(=O)/C(=C/c2ccc3nccc(-c4ccncc4)c3c2)S1`, the growth in the experiment on EKVX NSCLC was -16.9% (active); in the experiment on SN12C renal, -5.67% (active); in the experiment with UO-31 renal, -37.7% (active); with TK-10 renal, -68.8% (active); with ACHN renal it was -21.2% (active); in the experiment with CAKI-1 renal it was -40.2% (active). Further, the growth was -77.1% (active) in the experiment with A498 renal; 0.0384% (active) in the experiment on CCRF-CEM leukemia; -8.29% (active) in the experiment on MOLT-4 leukemia; -26.5% (active) in the experiment on SR leukemia; -16.5% (active) with RPMI-8226 leukemia; -18.8% (active) with OVCAR-8 ovarian. Further, the growth with OVCAR-5 ovarian was -30.1% (active); in the experiment on OVCAR-4 ovarian, -22.7% (active); with SK-OV-3 ovarian, -60.3% (active); with IGROV1 ovarian, -60.1% (active); with OVCAR-3 ovarian, -30.4% (active); with NCI/ADR-RES ovarian, -14.6% (active).
